# Test results published in PubChem BioAssay (EPA / NIEHS).
# Several values for one entry are separate records, joined by “and”; a condition that tells them apart may be missing. Identical values can stand only once. Results filed as inconclusive are left out. Activity calls are given as the source filed them. How the source made its calls, unless noted: active means hit-call score of the fitted dose curve at least 0.9, where 1 is the maximum; inconclusive means response in the unintended direction; inactive means score below 0.9.
# Experiments:
# [1] = biological target: Nucleoli Translocation, AR (gene 367) (UniProt P10275); test: UPITT_HCI_U2OS_AR_TIF2_Nucleoli_Antagonist: University of Pittsburgh U2OS Androgen Receptor-Transcriptional Intermediary Factor 2 (AR-TIF2) Antagonism High Content Imaging Assay for Nucleoli Translocation (AID 2283997)
# In short: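 Antagonism is read as loss of nucleolar AR-RFP signal relative to DHT, imaged in U2OS cells also carrying GFP-TIF2. Compounds screened at 20 uM final, 0.2% DMSO; primary actives retested in triplicate.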
# [2] = biological target: Ratio of Nucleoli Translocation and Cytoplasm, AR (gene 367) (UniProt P10275); test: UPITT_HCI_U2OS_AR_TIF2_Nucleoli_Cytoplasm_Ratio_Antagonist: University of Pittsburgh U2OS Androgen Receptor-Transcriptional Intermediary Factor 2 (AR-TIF2) Antagonism High Content Imaging Assay for Ratio of Nucleoli Translocation and Cytoplasm (AID 2283999);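 further: antagonists lower the DHT-driven ratio of nucleolar to cytoplasmic red signal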
# In short: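 High-content imaging of red fluorescence ratio, nucleoli versus cytoplasm, in U2OS expressing AR-RFP and TIF2-GFP, fitted relative to DHT. Compounds tested once at 20 uM final, then 0.195 to 50 uM final in serial dilution.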
# [3] = biological target: Ratio of Nucleoli Translocation and Cytoplasm, AR (gene 367) (UniProt P10275); test: UPITT_HCI_U2OS_AR_TIF2_Nucleoli_Cytoplasm_Ratio_Agonist: University of Pittsburgh U2OS Androgen Receptor-Transcriptional Intermediary Factor 2 (AR-TIF2) Agonism High Content Imaging Assay for Ratio of Nucleoli Translocation and Cytoplasm (AID 2284000);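 further: hits raise the red nucleolar to cytoplasm ratio above vehicle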
# In short: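 Compounds tested at 20 uM final in primary screen (0.2% DMSO) and 0.195-50 uM final in dose-response (0.5% DMSO). Imaging of human U2OS cells bearing RFP-AR and GFP-TIF2; endpoint is nucleoli/cytoplasm red signal ratio, positive direction relative to DMSO.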
# [4] = CCTE_Simmons_MITO_basal_resp_rate: CCTE's HepG2 Seahorse XF Respirometric Screening Assay at Basal Respiratory State, Simmons Lab (AID 2284001; active means hit-call score of the fitted dose curve at least 0.9, where 1 is the maximum; inactive means score below 0.9); conditions: actives raise or lower the signal
# In short: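 Basal-phase OCR in HepG2 cells, read at 6-min intervals across a 72-min run, with test compound injected at 125 nM–100 uM final (7 points). Fitted both directions against DMSO; three biological replicates per concentration.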
# DIO1 (gene 1733) = test: CCTE_GLTED_hDIO1: CCTE's human Deiodinase 1 (DIO1) Inhibition Assay, Great Lakes Toxicology and Ecology Division (GLTED) Lab (AID 2283987);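 further: isolated human DIO1 enzyme in a cell-free setup rather than cells; enzyme activity read as free iodide liberated from substrate via Sandell-Kolthoff colorimetry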
# In short: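 Chemicals are tested on human DIO1 without cells for 3 h. Uninhibited enzyme frees iodide, which speeds cerium(IV) reduction by arsenic and is read by spectrophotometry.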
# THRB (gene 7068) = THRB (gene 7068) (UniProt P10828); test: TOX21_TRB_COA_Agonist_Followup_ratio: Tox21 Thyroid Hormone Receptor beta Agonism through Coactivator Recruitment Follow-Up Assay, Ratio (AID 2283963; active means hit-call score of the fitted dose curve at least 0.9, where 1 is the maximum; inactive means score below 0.9)
# In short: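 GST-TRb LBD 5.0 nM + 0.10% BSA + cpd; add fluorescein-SRC-2 200 nM / Tb anti-GST Ab 2 nM; TR-FRET ex 340, em 520:495; norm DMSO 0%, T3 100%.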
# [5] = biological target: Retinoic acid receptor RXR-alpha (Homo sapiens) (UniProt P19793); test: TOX21_TR_RXR_BLA_Agonist_Followup_ratio: Tox21 Thyroid Hormone Receptor beta Retinoid X Receptor alpha (RXRa) Agonism Beta-lactamase (BLA) Follow-Up Assay, Ratio (AID 2283968)
# In short: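 Agonist mode: compounds given to RXRa-bla HEK293T cells at 11 concentrations, triplicate, 16 h at 37C/5% CO2. Readout is the 460:530 nm blue/green ratio after 2 h substrate loading at room temperature; DMSO baseline, 9-cis retinoic acid control.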
# [6] = TOX21_TR_RXR_BLA_Agonist_Followup_viability: Viability Assessment in the Tox21 Thyroid Hormone Receptor beta Retinoid X Receptor alpha (RXRa) Agonism Beta-lactamase (BLA) Follow-Up Assay (AID 2283970)
# In short: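 CellTiter-Glo ATP luciferase read-out of cell viability, multiplexed with the beta-lactamase reporter run. RXRa-bla HEK293T cells in charcoal-stripped serum medium were exposed 16 h at 37C; data fitted both directions relative to DMSO.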
# Nucleoli Translocation, AR (gene 367), sequence (P10275 whole entry, looked up): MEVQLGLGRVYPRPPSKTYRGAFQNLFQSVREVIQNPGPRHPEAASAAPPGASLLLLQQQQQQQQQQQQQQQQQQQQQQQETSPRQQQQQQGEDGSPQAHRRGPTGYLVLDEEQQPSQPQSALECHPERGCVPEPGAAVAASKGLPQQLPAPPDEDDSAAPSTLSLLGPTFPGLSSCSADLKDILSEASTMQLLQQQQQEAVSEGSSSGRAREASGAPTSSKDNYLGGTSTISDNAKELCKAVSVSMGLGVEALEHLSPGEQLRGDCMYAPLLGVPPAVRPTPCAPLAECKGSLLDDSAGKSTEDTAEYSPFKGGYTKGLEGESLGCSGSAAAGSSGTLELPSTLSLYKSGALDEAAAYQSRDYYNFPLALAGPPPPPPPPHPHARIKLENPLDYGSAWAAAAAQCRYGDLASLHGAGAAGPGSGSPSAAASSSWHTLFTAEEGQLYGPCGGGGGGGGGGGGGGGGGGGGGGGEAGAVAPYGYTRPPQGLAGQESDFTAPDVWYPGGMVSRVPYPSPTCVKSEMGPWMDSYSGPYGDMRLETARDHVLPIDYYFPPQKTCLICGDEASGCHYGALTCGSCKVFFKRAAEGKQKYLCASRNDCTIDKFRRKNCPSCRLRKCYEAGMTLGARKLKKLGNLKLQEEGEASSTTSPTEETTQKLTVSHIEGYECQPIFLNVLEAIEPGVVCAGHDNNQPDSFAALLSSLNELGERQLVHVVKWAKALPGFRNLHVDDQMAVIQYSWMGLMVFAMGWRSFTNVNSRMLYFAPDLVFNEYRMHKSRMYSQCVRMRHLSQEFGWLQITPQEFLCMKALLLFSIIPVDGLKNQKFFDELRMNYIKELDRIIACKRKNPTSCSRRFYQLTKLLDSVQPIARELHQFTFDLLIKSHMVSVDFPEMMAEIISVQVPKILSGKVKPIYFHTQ
# Ratio of Nucleoli Translocation and Cytoplasm, AR (gene 367), sequence (P10275 whole entry, looked up): as above
# THRB (gene 7068), sequence (P10828 whole entry, looked up, the tested form may be a part): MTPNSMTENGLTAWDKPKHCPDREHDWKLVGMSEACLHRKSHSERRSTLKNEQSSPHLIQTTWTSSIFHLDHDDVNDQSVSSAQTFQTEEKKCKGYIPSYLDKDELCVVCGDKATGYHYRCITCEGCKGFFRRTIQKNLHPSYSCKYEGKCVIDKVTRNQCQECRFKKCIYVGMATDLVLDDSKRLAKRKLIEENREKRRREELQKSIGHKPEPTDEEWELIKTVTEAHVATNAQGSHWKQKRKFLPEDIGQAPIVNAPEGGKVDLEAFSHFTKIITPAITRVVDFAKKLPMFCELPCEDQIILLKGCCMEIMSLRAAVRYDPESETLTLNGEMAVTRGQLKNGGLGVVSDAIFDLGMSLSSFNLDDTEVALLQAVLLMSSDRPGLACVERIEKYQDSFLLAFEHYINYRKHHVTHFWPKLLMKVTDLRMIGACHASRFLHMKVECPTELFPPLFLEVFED
# Retinoic acid receptor RXR-alpha (Homo sapiens), sequence (P19793 whole entry, looked up): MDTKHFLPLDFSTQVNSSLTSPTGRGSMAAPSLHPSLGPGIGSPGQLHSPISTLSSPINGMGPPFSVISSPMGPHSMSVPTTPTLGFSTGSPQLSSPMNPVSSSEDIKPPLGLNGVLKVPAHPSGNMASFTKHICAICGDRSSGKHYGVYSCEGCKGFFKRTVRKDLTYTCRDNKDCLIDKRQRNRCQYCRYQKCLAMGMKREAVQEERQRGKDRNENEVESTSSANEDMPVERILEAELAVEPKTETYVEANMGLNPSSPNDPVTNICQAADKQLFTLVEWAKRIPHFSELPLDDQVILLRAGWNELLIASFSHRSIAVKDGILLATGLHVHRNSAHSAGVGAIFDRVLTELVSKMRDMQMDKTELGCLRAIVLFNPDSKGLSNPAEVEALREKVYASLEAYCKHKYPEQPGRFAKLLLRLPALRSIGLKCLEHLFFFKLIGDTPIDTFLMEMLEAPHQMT
smiles,measurement,setting,value
CC(=O)[O][Hg][c]1ccccc1,AC50,[1],0.29 µM (active)
same,AC50,[2],0.424 µM (active)
same,outcome,[3],inactive
same,AC50,[4],13.1 µM (active)
CC12CC1(C)C(=O)N(c1cc(Cl)cc(Cl)c1)C2=O (stereo not given),AC50,[1],0.134 µM (active)
same,outcome,[2],inactive
same,outcome,[3],inactive
CCC1(c2ccc(N)cc2)CCC(=O)NC1=O (stereo not given),outcome,[1],inactive
same,outcome,[2],inactive
C=CC(=O)OCCCCCC(C)C,AC50,DIO1 (gene 1733),30.8 µM (active)
same,outcome,[1],inactive
same,outcome,[2],inactive
Cc1ccccc1C(=O)Nc1cccc(OC(C)C)c1,outcome,[1],inactive
same,outcome,[2],inactive
same,outcome,[3],inactive
COc1cc(-c2ccc(N)c(OC)c2)ccc1N,outcome,[4],inactive
CCC(=O)C(CC(C)N(C)C)(c1ccccc1)c1ccccc1 (stereo not given),outcome,[1],inactive
same,outcome,[2],inactive
same,outcome,[3],inactive
CN(CCCC(=O)c1cccnc1)N=O,outcome,[1],inactive
same,outcome,[2],inactive
same,outcome,[3],inactive
O=[N+]([O-])c1ccc(O)c([N+](=O)[O-])c1,outcome,[1],inactive
same,outcome,[2],inactive
same,outcome,[3],inactive
same,AC50,[4],13 µM (active) and 10.3 µM (active)
Cl/C=C\C[N+]12CN3CN(CN(C3)C1)C2,AC50,[1],50 µM (active)
same,AC50,[2],50 µM (active)
same,outcome,[3],inactive
O=C1C2(Cl)C3(Cl)C4(Cl)C(Cl)(Cl)C5(Cl)C3(Cl)C1(Cl)C5(Cl)C24Cl (stereo not given),AC50,[1],13.3 µM (active)
same,AC50,[2],13.7 µM (active)
same,AC50,[3],13.1 µM (active)
same,AC50,[4],54 µM (active)
CC(C)(c1ccc(OCC2CO2)cc1)c1ccc(OCC2CO2)cc1 (stereo not given),AC50,DIO1 (gene 1733),1.37 µM (active)
same,AC50,[1],50 µM (active)
same,AC50,[2],38.1 µM (active)
same,outcome,[3],inactive
O=c1[nH]c(=O)[nH]c(=O)[nH]1,outcome,[1],inactive
same,outcome,[2],inactive
Cc1ccc2ccccc2c1C,outcome,[1],inactive
same,outcome,[2],inactive
same,outcome,[3],inactive
COP(=S)(OC)Oc1cc(Cl)c(Cl)cc1Cl,outcome,[1],inactive
same,outcome,[2],inactive
same,outcome,[3],inactive
C[C@]12CCC(=O)C[C@@H]1CC[C@@H]1[C@@H]2CC[C@]2(C)[C@@H](O)CC[C@@H]12,outcome,[4],inactive
CC(C)CCCCCCOC(=O)c1ccccc1C(=O)OCCCCCCC(C)C,outcome,[1],inactive
same,outcome,[3],inactive
C=C(C)C(=O)[O][Sn]([CH2]CCC)([CH2]CCC)[CH2]CCC,outcome,THRB (gene 7068),inactive
same,AC50,[5],0.116 µM (active)
same,AC50,[6],15.1 µM (active)
same,AC50,[4],6.57 µM (active)
c1cc[c]([Hg][c]2ccccc2)cc1,AC50,[1],70.3 µM (active)
same,AC50,[2],85.1 µM (active)
same,outcome,[3],inactive
ClC1(Cl)C2(Cl)C3(Cl)C4(Cl)C(Cl)(Cl)C5(Cl)C3(Cl)C1(Cl)C5(Cl)C24Cl (stereo not given),outcome,[1],inactive
COP(=S)(OC)Oc1ccc(Sc2ccc(OP(=S)(OC)OC)cc2)cc1,AC50,DIO1 (gene 1733),1.19 µM (active)
same,outcome,[1],inactive
same,outcome,[2],inactive
same,outcome,[3],inactive
